# Laboratory results as given in PubChem BioAssay AID1159580 (chemical genetic matrix, 2015).
# Several values for one entry are separate records, joined by “and”; a condition that tells them apart may be missing. Identical values can stand only once. Among all 5,500 compounds or so, about 2,000 (36%) were called active. About 18% were inconclusive and are not listed. The list shows a part of the results. A number with no mark means an inactive call. No stated cut-off is given here; in the data, active means normalized growth mostly below about 0.91 (no sharp cut-off); inconclusive means no clear call, values can overlap the other calls; inactive means mostly above about 0.92.
# Assay: chemical genetic growth profiling, strain panel (AID 1159580);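 further: tested at 20 µM; growth read once vehicle control cultures reached saturation at 30 °C; 1 = growth at the plate median or of vehicle wells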
# Details: S. cerevisiae deletion strains, growth OD
structure (smiles),measurement,setting,value
CC(=O)O[C@H]1C(=O)[C@@]2(C)C([C@H](OC(=O)c3ccccc3)[C@]3(O)C[C@H](OC(=O)[C@H](O)[C@@H](NC(=O)c4ccccc4)c4ccccc4)C(C)=C1C3(C)C)[C@]1(OC(C)=O)CO[C@@H]1C[C@@H]2O (stereo partly specified),normalized growth,"locus YAL013W, strain DEP1, stronger effect = lower value",1.08
same,normalized growth,"locus YAL021C, strain ccr4, stronger effect = lower value",0.995
same,normalized growth,"locus YAL026C, strain drs2, stronger effect = lower value",0.979
same,normalized growth,"locus YAL030W, strain snc1, stronger effect = lower value",1
same,normalized growth,"locus YBL061C, strain skt5, stronger effect = lower value",1.01
same,normalized growth,"locus YBR009C, strain hhf1, stronger effect = lower value",0.989
same,normalized growth,"locus YBR021W, strain FUR4, stronger effect = lower value",1.05
same,normalized growth,"locus YBR023C, strain chs3, stronger effect = lower value",1.01
same,normalized growth,"locus YBR171W, strain sec66, stronger effect = lower value",0.991
same,normalized growth,"locus YBR229C, strain ROT2, stronger effect = lower value",1.02
same,normalized growth,"locus YBR231C, strain swc5, stronger effect = lower value",1.02
same,normalized growth,"locus YBR279W, strain paf1, stronger effect = lower value",0.994
same,normalized growth,"locus YCL011C, strain gbp2, stronger effect = lower value",1.02
same,normalized growth,"locus YCL016C, strain dcc1, stronger effect = lower value",1.04
same,normalized growth,"locus YCL029C, strain bik1, stronger effect = lower value",1.05
same,normalized growth,"locus YCL061C, strain MRC1, stronger effect = lower value",1.01
same,normalized growth,"locus YCL069W, strain vba3, stronger effect = lower value",1.01
same,normalized growth,"locus YCR088W, strain abp1, stronger effect = lower value",1
same,normalized growth,"locus YDL005C, strain med2, stronger effect = lower value",1
same,normalized growth,"locus YDL035C, strain GPR1, stronger effect = lower value",1.06
same,normalized growth,"locus YDL040C, strain nat1, stronger effect = lower value",1
same,normalized growth,"locus YDL074C, strain BRE1, stronger effect = lower value",1.05
same,normalized growth,"locus YDL101C, strain DUN1, stronger effect = lower value",1.03
same,normalized growth,"locus YDL134C, strain PPH21, stronger effect = lower value",1.03
same,normalized growth,"locus YDL185W, strain tfp1, stronger effect = lower value",0.936
same,normalized growth,"locus YDL192W, strain arf1, stronger effect = lower value",1.14 [resistant] (active)
same,normalized growth,"locus YDR001C, strain nth1, stronger effect = lower value",1.02
same,normalized growth,"locus YDR069C, strain doa4, stronger effect = lower value",0.975
same,normalized growth,"locus YDR101C, strain arx1, stronger effect = lower value",1.07
same,normalized growth,"locus YDR137W, strain rgp1, stronger effect = lower value",1.02
same,normalized growth,"locus YDR150W, strain NUM1, stronger effect = lower value",1.03
same,normalized growth,"locus YDR159W, strain sac3, stronger effect = lower value",0.975
same,normalized growth,"locus YDR162C, strain NBP2, stronger effect = lower value",1.04
same,normalized growth,"locus YDR195W, strain ref2",0.994
same,normalized growth,"locus YDR297W, strain sur2, stronger effect = lower value",0.996
same,normalized growth,"locus YDR318W, strain mcm21, stronger effect = lower value",1.07
same,normalized growth,"locus YDR334W, strain swr1, stronger effect = lower value",1
same,normalized growth,"locus YDR335W, strain msn5, stronger effect = lower value",1
same,normalized growth,"locus YDR388W, stronger effect = lower value",1.06
same,normalized growth,"locus YDR392W, strain spt3, stronger effect = lower value",0.79
same,normalized growth,"locus YDR502C, strain sam2, stronger effect = lower value",1.16 [resistant] (active)
same,normalized growth,"locus YEL003W, strain gim4, stronger effect = lower value",0.979
same,normalized growth,"locus YEL037C, strain rad23, stronger effect = lower value",1.02
same,normalized growth,"locus YEL061C, strain CIN8 (second series), stronger effect = lower value",0.989
same,normalized growth,"locus YEL061C, strain CIN8, stronger effect = lower value",1.05
same,normalized growth,"locus YER015W, strain faa2, stronger effect = lower value",0.997
same,normalized growth,"locus YER016W, strain bim1, stronger effect = lower value",1.01
same,normalized growth,"locus YER110C, stronger effect = lower value",1.1
same,normalized growth,"locus YER111C, strain swi4, stronger effect = lower value",1.02
same,normalized growth,"locus YER155C, strain BEM2 (second series), stronger effect = lower value",0.824 (active)
same,normalized growth,"locus YER155C, strain BEM2, stronger effect = lower value",1.03
same,normalized growth,"locus YER167W, strain BCK2, stronger effect = lower value",1.04
same,normalized growth,"locus YFR010W, strain ubp6, stronger effect = lower value",0.988
same,normalized growth,"locus YGL078C, strain dbp3, stronger effect = lower value",1.02
same,normalized growth,"locus YGL086W, strain mad1, stronger effect = lower value",0.944
same,normalized growth,"locus YGL167C, strain pmr1, stronger effect = lower value",0.994
same,normalized growth,"locus YGL173C, strain kem1, stronger effect = lower value",1
same,normalized growth,"locus YGL227W, strain vid30, stronger effect = lower value",1.02
same,normalized growth,"locus YGL240W, strain doc1, stronger effect = lower value",0.968
same,normalized growth,"locus YGL248W, strain PDE1, stronger effect = lower value",1.03
same,normalized growth,"locus YGL253W, strain hxk2, stronger effect = lower value",0.95
same,normalized growth,"locus YGR078C, strain PAC10, stronger effect = lower value",1.04
same,normalized growth,"locus YGR135W, strain pre9, stronger effect = lower value",1.05
same,normalized growth,"locus YGR229C, strain SMI1, stronger effect = lower value",1.13
same,normalized growth,"locus YGR252W, strain gcn5, stronger effect = lower value",1.13
same,normalized growth,"locus YHR013C, strain ard1, stronger effect = lower value",0.991
same,normalized growth,"locus YHR027C, strain rpn1, stronger effect = lower value",0.988
same,normalized growth,"locus YHR030C, strain SLT2, stronger effect = lower value",1.03 and 0.96
same,normalized growth,"locus YHR079C, strain IRE1 (second series), stronger effect = lower value",1.03
same,normalized growth,"locus YHR079C, strain IRE1, stronger effect = lower value",1
same,normalized growth,"locus YHR094C, strain hxt1, stronger effect = lower value",1.05
same,normalized growth,"locus YHR129C, strain ARP1, stronger effect = lower value",1.03
same,normalized growth,"locus YHR142W, strain chs7, stronger effect = lower value",1
same,normalized growth,"locus YHR200W, strain rpn10, stronger effect = lower value",1.17 [resistant] (active)
same,normalized growth,"locus YIL066C, strain RNR3, stronger effect = lower value",1.03
same,normalized growth,"locus YIL073C, strain SPO22, stronger effect = lower value",1.04
same,normalized growth,"locus YIL125W, strain kgd1, stronger effect = lower value",1.06
same,normalized growth,"locus YIR030C, strain dcg1, stronger effect = lower value",1.09 [resistant] (active)
same,normalized growth,"locus YJL092W, strain hpr5, stronger effect = lower value",1.01
same,normalized growth,"locus YJL095W, strain BCK1 (second series), stronger effect = lower value",1
same,normalized growth,"locus YJL095W, strain BCK1, stronger effect = lower value",1.03 and 0.973
same,normalized growth,"locus YJL115W, strain asf1, stronger effect = lower value",1.01
same,normalized growth,"locus YJL129C, strain trk1, stronger effect = lower value",0.992
same,normalized growth,"locus YJL134W, strain LCB3, stronger effect = lower value",1.03
same,normalized growth,"locus YJL154C, strain vps35, stronger effect = lower value",1
same,normalized growth,"locus YJL164C, strain tpk1, stronger effect = lower value",0.969
same,normalized growth,"locus YJL166W, strain qcr8, stronger effect = lower value",1.01
same,normalized growth,"locus YJL168C, strain set2, stronger effect = lower value",1.07 [resistant] (active)
same,normalized growth,"locus YJL187C, strain SWE1 (second series), stronger effect = lower value",1.03
same,normalized growth,"locus YJL187C, strain SWE1, stronger effect = lower value",0.986
same,normalized growth,"locus YJR043C, strain POL32, stronger effect = lower value",1.06
